# Assay results as given in PubChem BioAssay (NCATS).
# “And” between values parts separate entries of the source, which are not always exact repeats. Identical values can stand only once. Records with an inconclusive call do not appear. The source made the active and inactive calls. Unless noted, calls come from the whole dose curve; as a rule, active = well fitted curve in the direction sought with a large enough effect; inconclusive = small, poorly fitted or top-dose-only effect, or another doubt; inactive = no such curve, though single readings can be large; an effect the other way counts as inactive or inconclusive. Where a SMILES comes first, the peptide text is derived from it. Bridges are numbered along the chain shown (N, C = ends). [ ]: non-standard residue; d: D form. Orn = NCCC[C@H](N)C(=O)O; Mpa = O=C(O)CCS
# Assays:
# [1] = qHTS Assay for Identifying Gametocytocidal Compounds (AID 743244);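 note: % is set by controls: 0 for no effect and ±100 for the full control effect; actives lower the fluorescent signal which means gametocytes are killed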; details: P. falciparum 3D7 stage III-V gametocytes, alamarBlue, 72 h; max response: stronger effect = lower value
# How it was run: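 Using 20,000 stage III–V 3D7 gametocytes per well, compounds were incubated 72 h under 37 °C/5% CO2. Viability was then assessed by 24 h alamarBlue reduction, measured fluorometrically at 525/598 nm.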
# [2] = P-glycoprotein substrates identified in KB-8-5-11 adenocarcinoma cell line, qHTS therapeutic library screen (AID 1346987); note: % is set by controls: 0 for no effect and ±100 for the full control effect; nearly all actives have a fitted effect of over 65% in size
# How it was run: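 In this qHTS, P-gp-rich KB-8-5-11 cells received library compounds across a concentration range. Viability was quantified by luminescence after 72 h at 37 degree C.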
# [3] = qHTS assay for cell viability of HEK293 cells (AID 743288); details: ATP luminescence (CellTiter-Glo), 18 h, stronger effect = lower value; note: % is set by controls: 0 for no effect and ±100 for the full control effect; nearly all actives have a fitted effect of over 50% in size
# How it was run: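 Readout is luciferase-coupled ATP content (CellTiter-Glo luminescence, 30 min room temperature) as a measure of metabolically competent cells. Parental HEK293 cells were plated 5 h or more before compound addition, then treated 18 h at 37 C.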
# [4] = qHTS assay for cell viability of the p53RE-bla HCT-116 cell line (AID 743292); note: % is set by controls: 0 for no effect and ±100 for the full control effect; nearly all actives have a fitted effect of over 55% in size
# How it was run: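 HCT-116 p53RE-bla cells seeded 4,000/well; 5 h at 37 C; compound (DMSO) added; 16 h at 37 C; CellTiter-Glo added, 30 min RT; luminescence read.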
# [5] = qHTS profiling of the MIPE4 collection as inhibitors of Plasmodium falciparum (3D7) proliferation (AID 743344; call rule not given here;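 note: scaled between DMSO vehicle wells and 0.29 µM artemisinin as full inhibition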); details: P. falciparum 3D7 in erythrocytes, SYBR Green DNA fluorescence, 72 h; at 28.5 µM (top of the series)
# How it was run: (§1)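 Parasite DNA was quantified by SYBR Green I fluorescence (ex 485, em 535 nm) after overnight lysis in saponin/Triton buffer at room temperature. Cultures at 0.3% parasitemia and 2.5% hematocrit were first exposed to compound for 72 h at 37 C; signals were normalised to artemisinin (0.29 uM) and vehicle wells.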
# [6] = qHTS profiling of the MIPE4 collection as inhibitors of Plasmodium falciparum (DD2) proliferation (AID 743345; call rule not given here); details: P. falciparum Dd2 in erythrocytes, SYBR Green DNA, 72 h; at 28.5 µM (top of the series)
# How it was run: as §1
# [7] = qHTS profiling of the MIPE4 collection as inhibitors of Plasmodium falciparum (DD2) proliferation (Rep 2) (AID 743346; call rule not given here); details: P. falciparum Dd2 in erythrocytes, SYBR Green DNA, 72 h; at 28.5 µM (top of the series)
# How it was run: as §1
# [8] = qHTS profiling of the MIPE4 collection as inhibitors of Plasmodium falciparum (HB3) proliferation (AID 743347; call rule not given here;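 note: plate controls were DMSO vehicle wells for no effect and artemisinin wells for full effect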); details: P. falciparum HB3 in erythrocytes, SYBR Green DNA, 72 h; at 28.5 µM (top of the series)
# How it was run: as §1
# [9] = biological target: T1, Hexokinase-4 (Homo sapiens) + Glucokinase regulatory protein (Homo sapiens) (UniProt P35557+Q14397); experiment: qHTS assay for inhibitors of recombinant human GCK-GKRP interaction: Diaphorase-coupled assay (AID 743205)
# T1 sequence (P35557 whole entry, looked up): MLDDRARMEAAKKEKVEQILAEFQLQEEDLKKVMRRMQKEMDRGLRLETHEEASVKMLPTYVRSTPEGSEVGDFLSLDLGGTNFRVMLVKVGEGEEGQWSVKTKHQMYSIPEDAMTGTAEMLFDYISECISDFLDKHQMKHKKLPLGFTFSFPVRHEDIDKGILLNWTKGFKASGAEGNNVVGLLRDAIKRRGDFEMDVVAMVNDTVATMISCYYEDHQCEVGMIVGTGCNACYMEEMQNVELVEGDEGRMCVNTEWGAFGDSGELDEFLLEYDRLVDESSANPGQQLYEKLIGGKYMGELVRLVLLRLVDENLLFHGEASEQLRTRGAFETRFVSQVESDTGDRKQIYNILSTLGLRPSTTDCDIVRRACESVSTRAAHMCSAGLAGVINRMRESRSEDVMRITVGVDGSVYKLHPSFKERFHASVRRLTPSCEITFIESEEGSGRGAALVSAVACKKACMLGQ
# T1 sequence (Q14397 whole entry, looked up): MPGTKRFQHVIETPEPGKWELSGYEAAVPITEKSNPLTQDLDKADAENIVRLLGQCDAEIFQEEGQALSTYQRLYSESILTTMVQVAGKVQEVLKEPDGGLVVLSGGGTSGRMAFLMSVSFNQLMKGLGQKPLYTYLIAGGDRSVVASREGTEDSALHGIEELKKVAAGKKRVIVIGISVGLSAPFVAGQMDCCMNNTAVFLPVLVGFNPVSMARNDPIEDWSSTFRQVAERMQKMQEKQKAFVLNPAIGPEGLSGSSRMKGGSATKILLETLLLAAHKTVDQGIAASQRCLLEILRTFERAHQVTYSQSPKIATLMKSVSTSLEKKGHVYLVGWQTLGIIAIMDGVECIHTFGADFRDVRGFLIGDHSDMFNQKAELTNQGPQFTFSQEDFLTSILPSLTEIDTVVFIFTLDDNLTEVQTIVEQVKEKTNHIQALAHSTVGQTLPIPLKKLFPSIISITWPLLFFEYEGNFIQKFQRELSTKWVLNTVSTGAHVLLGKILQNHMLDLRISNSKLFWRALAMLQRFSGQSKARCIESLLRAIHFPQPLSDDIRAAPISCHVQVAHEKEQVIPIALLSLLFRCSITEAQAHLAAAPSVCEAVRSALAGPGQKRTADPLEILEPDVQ
# How it was run: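 A kinetic fluorescence read (Ex 525/Em 590 nm, every minute for 30 minutes) tracked resorufin from a G6PDH-diaphorase coupled GCK reaction. It contained 10 nM GST-GCK, 10 nM FLAG-GKRP, 5 mM glucose, 0.4 mM ATP in Hepes pH 7.6. Normalized to with/without-enzyme DMSO controls.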
# [10] = biological target: T1, Hexokinase-4 (Homo sapiens) + Glucokinase regulatory protein (Homo sapiens); experiment: qHTS assay for inhibitors of recombinant human GCK-GKRP interaction: ADP-Glo assay (AID 743206);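 note: plate controls were DMSO plus enzyme for no effect and no enzyme for full effect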
# How it was run: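 Pin-transferred compounds meet a 15 nM GST-GCK/15 nM FLAG-GKRP/2 uM S6P mix (dispense concentrations). ATP is then added to 0.4 mM final with 5 mM glucose, and the reaction runs 60 min at room temperature. ADP is quantified luminescently.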
# [11] = biological target: T1, Hexokinase-4 (Homo sapiens) + Glucokinase regulatory protein (Homo sapiens); experiment: qHTS assay for inhibitors of recombinant human GCK-GKRP interaction: HTRF assay (AID 743207);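 note: 0% = DMSO with GCK present and -100% = DMSO wells lacking GCK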
# How it was run: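 After 60 min equilibration at room temperature with anti-FLAG XL665 and anti-GST antibodies, FRET ratio (665/615 nm, excitation 320 nm) was read. Proteins: GST-GCK and FLAG-GKRP, each 5 nM, plus 2 uM S6P, pH 7.1 buffer; GCK-free wells define minimum signal.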
# [12] = biological target: Atrial natriuretic peptide receptor 1 (Homo sapiens) (UniProt P16066); experiment: Natriuretic polypeptide receptor (hNpr1) antagonism - Pilot screen (AID 1347049; calls by dose curve;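 note: HEK293 cells with hNpr1 and GloSensor cGMP luciferase stimulated by 0.1 nM hNppA; agonist-evoked cGMP luminescence read 20 min after hNppA addition; % is set by controls: 0 for no effect and ±100 for the full control effect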)
# Chain of Atrial natriuretic peptide receptor 1 (Homo sapiens) (P16066 whole entry, looked up): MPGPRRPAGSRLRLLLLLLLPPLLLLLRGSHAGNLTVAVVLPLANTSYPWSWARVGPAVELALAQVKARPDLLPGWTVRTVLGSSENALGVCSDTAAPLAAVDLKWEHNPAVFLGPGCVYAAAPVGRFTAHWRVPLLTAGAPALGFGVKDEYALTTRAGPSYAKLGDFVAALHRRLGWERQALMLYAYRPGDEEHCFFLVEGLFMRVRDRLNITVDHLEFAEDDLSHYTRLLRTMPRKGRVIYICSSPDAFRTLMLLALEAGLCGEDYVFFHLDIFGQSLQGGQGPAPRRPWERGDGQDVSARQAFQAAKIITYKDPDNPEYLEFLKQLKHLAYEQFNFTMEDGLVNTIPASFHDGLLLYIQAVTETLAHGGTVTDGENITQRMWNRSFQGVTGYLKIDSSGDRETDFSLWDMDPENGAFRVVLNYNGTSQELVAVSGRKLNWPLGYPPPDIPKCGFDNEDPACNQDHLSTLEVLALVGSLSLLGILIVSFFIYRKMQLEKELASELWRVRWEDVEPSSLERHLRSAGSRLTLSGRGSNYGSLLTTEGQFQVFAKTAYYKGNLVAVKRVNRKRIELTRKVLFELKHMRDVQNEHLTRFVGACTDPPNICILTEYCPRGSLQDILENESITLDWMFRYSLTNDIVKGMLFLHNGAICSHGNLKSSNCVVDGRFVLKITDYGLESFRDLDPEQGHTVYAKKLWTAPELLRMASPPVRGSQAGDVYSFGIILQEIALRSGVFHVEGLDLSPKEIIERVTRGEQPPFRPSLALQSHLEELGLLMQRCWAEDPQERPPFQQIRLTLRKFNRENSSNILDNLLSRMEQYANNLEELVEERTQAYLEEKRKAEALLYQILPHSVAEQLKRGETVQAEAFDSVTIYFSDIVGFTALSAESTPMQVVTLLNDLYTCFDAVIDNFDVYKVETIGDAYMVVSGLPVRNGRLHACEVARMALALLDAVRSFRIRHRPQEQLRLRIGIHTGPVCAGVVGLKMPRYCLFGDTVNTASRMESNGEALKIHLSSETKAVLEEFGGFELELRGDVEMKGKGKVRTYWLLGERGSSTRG
# How it was run: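 Receptor antagonism read as cGMP-dependent luminescence in hNpr1/pGS-40F HEK293 cells: pre-read after 30 min compound exposure, post-read 20 min after hNppA agonist at 0.1 nM final, all at room temperature, protected from light; A-71915 titration as control.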
# [13] = biological target: Atrial natriuretic peptide receptor 2 (Homo sapiens) (UniProt P20594); experiment: Natriuretic polypeptide receptor (hNpr2) antagonism - Pilot subtype selectivity assay (AID 1347050; calls by dose curve; note: potency is the fitted concentration of half-maximal effect)
# Chain of Atrial natriuretic peptide receptor 2 (Homo sapiens) (P20594 whole entry, looked up): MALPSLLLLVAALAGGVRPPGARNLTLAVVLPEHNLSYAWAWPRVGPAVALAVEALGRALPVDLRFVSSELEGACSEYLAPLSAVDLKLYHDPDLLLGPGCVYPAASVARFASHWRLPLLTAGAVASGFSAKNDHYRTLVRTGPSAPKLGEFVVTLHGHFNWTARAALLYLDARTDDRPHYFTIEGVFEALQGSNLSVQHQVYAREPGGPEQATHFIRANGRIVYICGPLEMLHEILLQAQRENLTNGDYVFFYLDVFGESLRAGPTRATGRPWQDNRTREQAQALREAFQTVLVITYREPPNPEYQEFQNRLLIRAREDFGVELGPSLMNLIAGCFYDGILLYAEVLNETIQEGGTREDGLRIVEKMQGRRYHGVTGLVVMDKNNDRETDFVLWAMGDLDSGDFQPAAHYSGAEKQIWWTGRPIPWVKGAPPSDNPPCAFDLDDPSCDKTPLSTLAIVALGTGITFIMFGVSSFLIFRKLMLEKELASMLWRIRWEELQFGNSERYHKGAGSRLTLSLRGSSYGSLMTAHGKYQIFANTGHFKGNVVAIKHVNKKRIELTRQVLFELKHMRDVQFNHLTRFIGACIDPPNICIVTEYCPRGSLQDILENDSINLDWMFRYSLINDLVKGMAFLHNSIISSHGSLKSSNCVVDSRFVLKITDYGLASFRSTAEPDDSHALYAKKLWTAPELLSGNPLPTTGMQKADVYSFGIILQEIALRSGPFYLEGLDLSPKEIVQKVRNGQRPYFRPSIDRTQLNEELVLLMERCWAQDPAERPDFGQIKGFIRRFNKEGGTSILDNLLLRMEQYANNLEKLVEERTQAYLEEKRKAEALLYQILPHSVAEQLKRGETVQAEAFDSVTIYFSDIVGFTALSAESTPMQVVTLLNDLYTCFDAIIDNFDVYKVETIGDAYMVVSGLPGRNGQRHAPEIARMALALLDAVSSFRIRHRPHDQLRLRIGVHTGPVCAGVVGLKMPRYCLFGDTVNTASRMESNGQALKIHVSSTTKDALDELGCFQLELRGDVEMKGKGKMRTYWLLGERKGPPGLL
# How it was run: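 Antagonist mode: compounds (LOPAC1280, seven 1:5 dilutions) added 30 min before 1 nM hNppC stimulation of hNpr2-HEK293 cGMP-sensor cells; luminescence read before and 20 min after agonist at ambient temperature.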
# [14] = biological target: T2, Tyrosine-protein phosphatase non-receptor type substrate 1 (Homo sapiens) + Leukocyte surface antigen CD47 (Homo sapiens) (UniProt P78324+Q08722); experiment: CD47-SIRPalpha protein protein interaction - LANCE assay qHTS validation (AID 1347057; active = well fitted curve in the direction sought with a large enough effect in the signal ratio, with a control signal flat, not every such curve was filed as active; the % refers to the signal ratio; note: 0% is about no effect)
# T2 sequence (P78324 whole entry, looked up, the tested form may be a part): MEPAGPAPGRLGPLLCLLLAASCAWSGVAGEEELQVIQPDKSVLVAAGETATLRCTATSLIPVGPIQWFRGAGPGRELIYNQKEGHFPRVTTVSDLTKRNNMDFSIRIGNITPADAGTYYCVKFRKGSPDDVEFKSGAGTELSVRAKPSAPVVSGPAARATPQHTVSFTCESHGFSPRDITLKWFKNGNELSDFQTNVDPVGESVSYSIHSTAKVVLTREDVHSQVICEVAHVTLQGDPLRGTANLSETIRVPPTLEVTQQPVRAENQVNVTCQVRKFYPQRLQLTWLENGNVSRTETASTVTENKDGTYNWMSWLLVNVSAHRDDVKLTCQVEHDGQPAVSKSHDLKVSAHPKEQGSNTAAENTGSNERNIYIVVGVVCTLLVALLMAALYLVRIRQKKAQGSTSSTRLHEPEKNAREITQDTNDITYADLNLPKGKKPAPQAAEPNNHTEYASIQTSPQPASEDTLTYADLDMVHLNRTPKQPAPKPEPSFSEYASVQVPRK
# T2 sequence (Q08722 whole entry, looked up, the tested form may be a part): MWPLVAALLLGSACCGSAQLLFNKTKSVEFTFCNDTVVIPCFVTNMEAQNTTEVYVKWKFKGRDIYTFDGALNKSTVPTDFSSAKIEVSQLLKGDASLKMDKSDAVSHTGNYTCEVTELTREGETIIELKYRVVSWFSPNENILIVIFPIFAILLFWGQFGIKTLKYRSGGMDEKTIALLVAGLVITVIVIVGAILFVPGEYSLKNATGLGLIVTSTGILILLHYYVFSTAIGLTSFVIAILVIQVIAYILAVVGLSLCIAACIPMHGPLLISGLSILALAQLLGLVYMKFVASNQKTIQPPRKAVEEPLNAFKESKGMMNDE
# How it was run: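 Inhibition of soluble CD47/SIRPalpha ectodomain association by titrated compounds, measured as 665/615 nm time-resolved FRET ratio after sequential 30 min room-temperature incubations.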
# [15] = biological target: T2, Tyrosine-protein phosphatase non-receptor type substrate 1 (Homo sapiens) + Leukocyte surface antigen CD47 (Homo sapiens); experiment: CD47-SIRPalpha protein protein interaction - HTRF assay qHTS validation (AID 1347058; active = well fitted curve in the direction sought with a large enough effect in the signal ratio, not every such curve was filed as active; the % refers to the signal ratio; note: 0% is about no effect)
# How it was run: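 Soluble extracellular domains (6His-CD47, Avi-tag-biotinylated SIRPalpha) in PBS pH 7.4 with 0.05% IGEPAL CA-630. Compounds were preincubated 30 min at RT with CD47 and anti-His-Eu, then SIRPalpha and SAV-XL665 were added. TR-FRET 665/615 ratio.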
# [16] = biological target: T2, Tyrosine-protein phosphatase non-receptor type substrate 1 (Homo sapiens) + Leukocyte surface antigen CD47 (Homo sapiens); experiment: CD47-SIRPalpha protein protein interaction - Alpha assay qHTS validation (AID 1347059);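 note: bead proximity luminescence from CD47 binding SIRPalpha after compound preincubation with SIRPalpha; % is set by controls: 0 for no effect and ±100 for the full control effect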
# How it was run: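 AlphaScreen signal between CD47-His (12.5 nM) and biotin-SIRPalpha (25 nM) soluble extracellular domains, bead-captured via Ni-NTA and streptavidin. Compounds, in 7-point titrations, met SIRPalpha 30 min before CD47; PBS pH 7.4 with 0.05% IGEPAL.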
# [17] = biological target: Parathyroid hormone/parathyroid hormone-related peptide receptor (Homo sapiens) (UniProt Q03431); experiment: qHTS for PTHR1 Agonists: Optimization Screen against the NCGC LOPAC library (AID 1347079);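 note: GloSensor cAMP luminescence in HEK-293 GP2 cells expressing human PTHR1 with IBMX; 0% is about no effect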
# Chain of Parathyroid hormone/parathyroid hormone-related peptide receptor (Homo sapiens) (Q03431 whole entry, looked up): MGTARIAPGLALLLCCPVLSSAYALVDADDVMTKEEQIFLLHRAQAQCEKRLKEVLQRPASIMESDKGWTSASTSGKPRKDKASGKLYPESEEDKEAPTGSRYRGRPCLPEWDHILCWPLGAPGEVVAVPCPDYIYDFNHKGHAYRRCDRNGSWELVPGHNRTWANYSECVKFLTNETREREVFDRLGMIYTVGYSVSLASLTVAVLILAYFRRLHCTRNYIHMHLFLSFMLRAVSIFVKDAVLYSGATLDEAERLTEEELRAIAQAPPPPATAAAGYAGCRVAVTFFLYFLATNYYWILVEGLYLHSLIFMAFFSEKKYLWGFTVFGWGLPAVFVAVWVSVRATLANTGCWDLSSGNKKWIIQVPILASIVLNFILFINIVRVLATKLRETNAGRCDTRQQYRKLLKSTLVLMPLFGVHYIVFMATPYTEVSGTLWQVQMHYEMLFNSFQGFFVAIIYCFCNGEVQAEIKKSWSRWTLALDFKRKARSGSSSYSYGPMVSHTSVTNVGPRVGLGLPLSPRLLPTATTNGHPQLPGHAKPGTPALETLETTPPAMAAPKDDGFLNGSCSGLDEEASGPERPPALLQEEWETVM
# How it was run: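 Signal increase flags agonism. GP2 cells, derived from HEK-293, express human PTHR1 and a GloSensor cAMP construct.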
# [18] = qHTS of pediatric cancer cell lines to identify multiple opportunities for drug repurposing: Primary screen for SJ-GBM2 cells (AID 1347091); details: SJ-GBM2 viability, CellTiter-Glo luminescence, 48 h; note: potency is the fitted concentration of half-maximal effect
# How it was run: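 Cell viability, CellTiter-Glo luminescence; 500-1,000 cells/well, 8- or 11-point titration, 48 h compound exposure at 37 degrees C, 5% CO2. Controls: DMSO neutral, bortezomib 2.3 µM final as positive.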
# [19] = qHTS of pediatric cancer cell lines to identify multiple opportunities for drug repurposing: Primary screen for Saos-2 cells (AID 1347097); details: Saos-2 viability, CellTiter-Glo ATP luminescence, 48 h; note: potency is the fitted concentration of half-maximal effect; nearly all actives have a fitted effect of over 40% in size
# How it was run: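 Viability was measured as metabolically active cells after 48 hours of treatment, read by CellTiter-Glo luminescence. Compounds were tested at multiple final concentrations, giving concentration-response curves.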
smiles,measurement,setting,value
C=C[C@]1(C)C[C@@H](OC(=O)CO)[C@]2(C)[C@H](C)CC[C@]3(CCC(=O)[C@H]32)[C@@H](C)[C@@H]1O,max response,[1],11.6% (inactive)
same,Potency,[2],inactive
CC(=O)N[C@@H](C=O)[C@H](O)[C@H](O)[C@@H](O)CO,max response,[1],-5.02% (inactive) and 7.73% (inactive)
same,Potency,[2],inactive
CCCC(=O)N1CCCN(c2nc(N)c3cc(OC)c(OC)cc3n2)CC1,max response,[1],16.2% (inactive)
same,Potency,[2],inactive
CCOc1ccc(C[C@H]2NC(=O)CCSSC[C@@H](C(=O)N3CCC[C@H]3C(=O)N[C@@H](CCCN)C(=O)NCC(N)=O)NC(=O)[C@H](CC(N)=O)NC(=O)[C@H]([C@@H](C)O)NC(=O)[C@H]([C@@H](C)CC)NC2=O)cc1 ([Mpa][dY](Et)ITNCP[Orn]G-NH2; disulfide 1-6),max response,[1],12.3% (inactive)
same,Potency,[2],inactive
O=P(O)(O)OC(CO)CO,max response,[1],10.5% (inactive)
same,Potency,[2],inactive
COc1cc([C@@H]2c3cc4c(cc3C(O[C@@H]3O[C@@H]5COC(c6cccs6)O[C@H]5[C@H](O)[C@H]3O)C3COC(=O)[C@@H]32)OCO4)cc(OC)c1O (some centres undefined),max response,[1],-13.4% (inactive)
same,Potency,[2],inactive
CO[C@H]1[C@@H](O)[C@H](N)[C@@H](O[C@H]2O[C@H]([C@H](C)N)CC[C@H]2N)[C@H](O)[C@@H]1N(C)C(=O)CN,max response,[1],15.1% (inactive)
same,Potency,[2],inactive
O=C(O)c1ccccc1[O-].O=C(O)c1ccccc1[O-].[Zn+2],max response,[1],3.06% (inactive)
same,Potency,[2],inactive
O=C(O)c1cc2ccccc2c(Cc2c(O)c(C(=O)O)cc3ccccc23)c1O,max response,[1],60.7% (inactive)
same,Potency,[2],inactive
C/C(=C(/CCO)SSCC1CCCO1)N(C=O)Cc1cnc(C)nc1N (centres undefined),max response,[1],4.64% (inactive) and -7.81% (inactive)
same,Potency,[2],inactive
CCCCc1cc2c(=O)c(C(=O)OC)c[nH]c2cc1OCc1ccccc1,max response,[1],5.7% (inactive)
same,Potency,[2],inactive
COC(C)=O,max response,[1],1.99% (inactive)
same,max response,[3],-4.96% (inactive)
same,outcome,[4],inactive
same,Potency,[2],inactive
CC(=O)[C@@]1(O)CC[C@H]2[C@@H]3C=C(Cl)C4=CC(=O)CC[C@]4(C)[C@H]3CC[C@@]21C,max response,[1],-4.61% (inactive)
CC(=O)O[C@H]1CC[C@@]2(C)C(=CC[C@@H]3[C@@H]2CC[C@]2(C)C(c4cccnc4)=CC[C@@H]32)C1,max response,[1],-2.25% (inactive)
CN1CCN(C2=Nc3ccccc3Cc3ccccc32)CC1,max response,[1],2.36% (inactive)
COc1ccc(C(=O)Nc2ccccc2CCC2CCCCN2C)cc1 (centres undefined),max response,[1],14.2% (inactive)
CCOC(=O)[C@H](CCc1ccccc1)N[C@@H](C)C(=O)N1CC2(C[C@H]1C(=O)O)SCCS2,max response,[1],8.21% (inactive)
CC(CC(c1ccccc1)c1ccccc1)NC(C)(C)C (centres undefined),max response,[1],-8.24% (inactive)
CCCCCCCCCCCCCCCCCC(=O)[O][Al],max response,[1],-2.25% (inactive)
same,Potency,[2],inactive
NNc1nnc(Cc2ccncc2)c2ccccc12,max response,[1],1.86% (inactive)
N[C@@H](C(=O)N[C@H]1C(=O)N2C(C(=O)O)=C(Cl)CC[C@H]12)c1ccccc1,"parasite growth, % of DMSO control",[5],101%
same,"parasite growth remaining, % of DMSO control (lower = more inhibition)",[6],100%
same,"parasite growth, % of control (lower = inhibition)",[7],78.4%
same,"growth, % of control",[8],104%
same,Potency,[2],inactive
CCCCCCCC(=O)CC[C@@H]1[C@@H](C/C=C\CCCC(=O)OC(C)C)[C@@H](O)C[C@H]1O,max response,[1],0.0052% (inactive)
CO/N=C(\C(=O)N[C@@H]1C(=O)N2C(C(=O)OCOC(=O)C(C)(C)C)=C(/C=C\c3scnc3C)CS[C@H]12)c1csc(N)n1,max response,[1],-6.43% (inactive)
same,Potency,[2],inactive
CN(C)Cc1ccccc1,max response,[1],9.16% (inactive)
same,max response,[3],0.0798% (inactive)
same,outcome,[4],inactive
same,Potency,[2],inactive
CN[C@H]1CC[C@@H](c2ccc(Cl)c(Cl)c2)c2ccccc21,outcome,[9],inactive
same,outcome,[10],inactive
same,outcome,[11],inactive
same,outcome,[12],inactive
same,Potency,[13],14.7 µM (active)
same,outcome,[14],inactive
same,outcome,[15],inactive
same,outcome,[16],inactive
same,outcome,[17],inactive
same,Potency,[18],23.7 µM (active)
same,Potency,[19],23.7 µM (active)
CC(=O)S[C@@H]1CC2=CC(=O)CC[C@]2(C)[C@H]2CC[C@@]3(C)[C@@H](CC[C@@]34CCC(=O)O4)[C@H]12,max response,[1],15.7% (inactive)
same,outcome,[4],inactive
O=[N+]([O-])c1ccc(Oc2ccc(N=C=S)cc2)cc1,max response,[1],16.5% (inactive)
Cn1nnnc1SCC1=C(C(=O)O)N2C(=O)[C@@H](NC(=O)[C@H](OC=O)c3ccccc3)[C@H]2SC1,max response,[1],10.2% (inactive)
COc1ccc(CCNCC(O)COc2cccc(C)c2)cc1OC (centres undefined),max response,[1],11.3% (inactive)
Cc1cc(-n2c(=O)[nH]c(=O)n(C)c2=O)ccc1Oc1ccc(S(=O)(=O)C(F)(F)F)cc1,max response,[1],-1.23% (inactive)
